Several values for one entry are separate records, joined by “and”; a condition that tells them apart may be missing. Equal values may be shown once. Hit rate of the full screen: of about 16,000 compounds, about 5,800 (36%) were called active. Roughly 23% stayed inconclusive and do not appear here. Some of the results follow. Unmarked numbers belong to inactive results. Calls come from the whole dose curve; as a rule, active = well fitted curve in the direction sought with a large enough effect; inconclusive = small, poorly fitted or top-dose-only effect, or effect the other way; inactive = no such curve, though single readings can be large or run the other way.
These compounds were tested against Cytochrome P450 2C19 (Homo sapiens) (UniProt P33261) (assay: Cytochrome panel assay with activity outcomes). Settings: recombinant CYP, pro-luciferin dealkylation, luminescence, p450-cyp2c19; series mostly up to 57.1 µM; activity, negative = inhibition: at the top concentration.
Chain of Cytochrome P450 2C19 (Homo sapiens) (P33261 whole entry, looked up): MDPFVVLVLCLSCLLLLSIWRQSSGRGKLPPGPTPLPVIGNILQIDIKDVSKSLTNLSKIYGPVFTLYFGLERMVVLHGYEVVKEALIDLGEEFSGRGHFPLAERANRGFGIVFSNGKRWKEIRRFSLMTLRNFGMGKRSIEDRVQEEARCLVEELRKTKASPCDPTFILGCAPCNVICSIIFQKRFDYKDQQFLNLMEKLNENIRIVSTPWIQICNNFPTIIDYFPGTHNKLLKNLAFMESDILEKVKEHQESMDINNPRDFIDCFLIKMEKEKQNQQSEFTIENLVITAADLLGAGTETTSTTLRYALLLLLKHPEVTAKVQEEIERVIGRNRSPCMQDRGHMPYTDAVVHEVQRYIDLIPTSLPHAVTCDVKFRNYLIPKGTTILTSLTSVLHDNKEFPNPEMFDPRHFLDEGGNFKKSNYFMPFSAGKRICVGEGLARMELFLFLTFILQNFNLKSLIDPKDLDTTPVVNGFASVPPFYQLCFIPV
`O=C(c1ccco1)N1CCN(c2cc(=O)n(C3CCCCC3)c(=O)[nH]2)CC1` was tested, and the “activity, negative = inhibition” value was -38.6%.
For `COc1ccc2[nH]cc(CCNc3ccnc(-c4c(C)noc4C)n3)c2c1`, the AC50 was 1.58 µM (active).
In the case of `O=C(CSCc1ccccc1Cl)NNC(=S)Nc1ccccc1`, the AC50 is reported as 2.24 µM (active).
In the case of `CC1(C(=O)CSc2nc3ccccc3s2)CCC(=O)O1` (configuration not stated), the AC50 is reported as 11.2 µM (active).
For `COc1ccc(NC(=O)N2CC3(CCN(C(=O)c4cnccn4)CC3)C2)cc1`, the “activity, negative = inhibition” value was 0.386%.
`Oc1ccc(CNCc2ccccc2)c2cccnc12` was tested, and the “activity, negative = inhibition” value was -5.63% [at 11.4 µM].
For `Cc1cn([C@H]2C[C@H](O)[C@@H](COC(N)=O)O2)c(=O)[nH]c1=O`, the “activity, negative = inhibition” value was 35.3% [at 11.4 µM].
In the case of `Oc1cccc2ccc(SSc3ccc4cccc(O)c4n3)nc12`, the AC50 is reported as 3.16 µM (active).
With `CCC(C#CCN1CCCCC1)(CC)OCCC#N` the AC50 was 14.1 µM (active).
`O=c1c(-c2ccc(F)cc2)nc2cnc(N3CCNCC3)nc2n1Cc1cccs1` was tested, and the AC50 was 15.8 µM (active).
`Cc1nn(-c2ccccc2)c(Cl)c1C(=O)Nc1c(C)n(C)n(-c2ccccc2)c1=O` was tested, and the “activity, negative = inhibition” value was -5.57%.
With `CCCS(=O)(=O)N1CCN(CC2CC=CCC2)CC1` (configuration not stated) the AC50 was 3.98 µM (active).
For `Cc1c(NC(=O)/C=C/c2cn(-c3ccccc3)nc2-c2ccc(F)cc2)c(=O)n(-c2ccccc2)n1C`, the “activity, negative = inhibition” value was -63.8%.
For `O=C(NCCN1CCCCC1)c1ccc(I)cc1`, the “activity, negative = inhibition” value was -38.6%.
`COc1ccccc1NC(=O)Nc1nc(-c2cccnc2)nc2ccccc12` was tested, and the “activity, negative = inhibition” value was 36.6%.
`Cc1cc2c(nc1C)CCCN2C[C@@H](O)CN1CCN(C)CC1` showed an activity, negative = inhibition of 4.3% [at 11.4 µM].
`CCN1C(=O)[C@H]2[C@H]3[C@H](O)[C@H](O)C/C(=N/O[C@@H](C)c4cn([C@H](CO)Cc5ccccc5)nn4)[C@@H]3CC[C@@H]2C1=O` was tested, and the activity, negative = inhibition was 4.85% [at 11.4 µM] and 16% [at 11.4 µM].
`CCOC(=O)C1=C(C)NC2(O)c3ccccc3C(=O)C12O` (configuration not stated) was tested, and the “activity, negative = inhibition” value was -23.4%.
In the case of `CSc1nc2nc3c(c(=O)n2[nH]1)CN(Cc1ccccc1)CC3`, the “activity, negative = inhibition” value is reported as -6.28%.
`Cc1ccc(NC(=O)Nc2nc(-c3ccc(C)s3)cs2)cc1` was tested, and the AC50 was 6.31 µM (active).
With `COC(=O)N1CCC2(CC1)CN(C(=O)Nc1ccccc1)C2` the AC50 was “inactive”.
With `CC(C)[C@H](NC(=O)OC(C)(C)C)[C@@H](O)CC(=O)C(C)(C)C` the activity, negative = inhibition was -18.4% [at 11.4 µM].
For `CC(=O)OCC(=O)[C@@]1(O)CC[C@@H]2[C@H]3CCC4=CC(=O)C=C[C@]4(C)[C@]3(F)[C@@H](O)C[C@@]21C`, the “activity, negative = inhibition” value was -2.19% [at 25.6 µM].
With `COc1ccc(Oc2ncc3ncc(=O)n(C[C@H]4CCCO4)c3n2)cc1` the “activity, negative = inhibition” value was -37%.
`C#CCCCO/N=C1/C[C@@H](O)[C@@H](O)[C@@H]2[C@@H]3C(=O)N(CC)C(=O)[C@H]3CC[C@H]12` showed an activity, negative = inhibition of -28.1% [at 11.4 µM].
`CCOC(=O)CCN1C(=O)[C@H]2[C@@H]3[C@H](O)[C@H](O)CC(=O)[C@H]3CC[C@H]2C1=O` gave an activity, negative = inhibition of -31.9% [at 11.4 µM].
`CC(=O)c1cn(CC(=O)Nc2c(C)cccc2C)c2ccccc12` was tested, and the AC50 was 7.08 µM (active).
`N=c1nc(N)nc(N)n1-c1ccc(S(N)(=O)=O)cc1` showed an activity, negative = inhibition of 36.5% [at 11.4 µM].
With `CN1CCCN(C2C3CC4CC(C3)CC2C4)CC1` (configuration not stated) the “activity, negative = inhibition” value was -11.6%.
In the case of `c1cncc(-c2nc(N3CCNCC3)c3ccccc3n2)c1`, the “activity, negative = inhibition” value is reported as -18.2%.
With `Cc1ccc2cc(CCNC(=O)c3ccc(Br)o3)c(=O)[nH]c2c1` the AC50 was 2.24 µM (active).
`COCCNc1ncncc1-c1c(C)noc1C` was tested, and the “activity, negative = inhibition” value was -39%.
`Cc1ccc(/C=C/C(=O)NC(=S)Nc2ccccc2C(=O)NC2CCCCC2)cc1` was tested, and the AC50 was 14.1 µM (active).
With `O=C(Nc1ccc2c(c1)OCCO2)C1CCN(C(=O)c2ccccc2)CC1` the AC50 was 22.4 µM (active).
In the case of `COc1cccc(CNc2ccc3nc(-c4ccc(N)cc4)c(OC)n3n2)c1`, the “activity, negative = inhibition” value is reported as -34.4%.
In the case of `CCOc1cc(/C=N/O)cc(Cl)c1OC`, the AC50 is reported as 20 µM (active).
Work on `CC(C)=CCC/C(C)=C/CO/N=C1/C[C@@H](O)[C@@H](O)[C@@H]2[C@@H]3C(=O)N(C[C@@H]4CCCO4)C(=O)[C@H]3CC[C@H]12` yielded an activity, negative = inhibition of -12% [at 11.4 µM].
For `Nc1ncnc2c1c(-c1ccc(Oc3ccccc3)cc1)cn2C1CCCC1`, the AC50 was 25.1 µM (active).
`Oc1cc(O)c2c(c1)O[C@H](c1ccc(O)c(O)c1)[C@@H](O)[C@@H]2c1c(O)cc(O)c2c1O[C@@H](c1ccc(O)c(O)c1)[C@H](O)C2` was tested, and the activity, negative = inhibition was -23.6% [at 11.4 µM].
With `Cc1ccccc1-n1nc2c(c1NC(=O)c1c(-c3ccccc3Cl)noc1C)CSC2` the AC50 was 11.2 µM (active).
`CNc1nc(-c2ccoc2)nc2ccccc12` was tested, and the “activity, negative = inhibition” value was -19.4%.
For `COc1ccccc1CN1CCC2(CC1)CCN(S(=O)(=O)c1ccccc1)CC2`, the “activity, negative = inhibition” value was 18.2%.
`O=C(CN1C(=O)c2cccc3cccc(c23)C1=O)N1CCCCCC1` was tested, and the “activity, negative = inhibition” value was 16.7%.
`COc1ccc(-n2c(=S)[nH]c3cc(C(=O)NCCCN4CCCC4=O)ccc3c2=O)cc1` was tested, and the AC50 was 39.8 µM (active).
In the case of `CN(C)c1ncc2ncc(=O)n(Cc3cccs3)c2n1`, the AC50 is reported as 10 µM (active).
With `COc1ccc(NC(=O)CSc2nc3ccccc3c(=O)n2CCC(=O)N2CCCCC2)cc1` the AC50 was 0.794 µM (active).
In the case of `COc1ccc(CNC(=O)/C=C/c2ccc(OCCCF)cc2)cc1`, the “activity, negative = inhibition” value is reported as -15.5%.
% is set by controls: 0 for no effect and ±100 for the full control effect.
